697 NFkB inh: lowers PMA/ionomycin-induced NF-kB signal in 697 B cells; 697 B-cell NF-kB luciferase reporter, 16 h; inhibition, % at 4 µM; 0.33% of 330,000 active; AID 435022; in the data active = inhibition above about 35%
Gli-Sufu antag: Gli-Sufu pathway antagonism; Sufu-KO-LIGHT fibroblasts, Gli luciferase reporter luminescence; inhibition, % at 5 µM; 0.74% of 340,000 active;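 active = inhibition above about 55%, limit read from the data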
Beta apoptosis: blocks beta cell apoptosis | 0.8% of 300,000 active | INS-1E cytokine-induced death, ATP luminescence, 48 h; percent of positive-control rescue, neutral wells zero | protection from apoptosis, % (test concentration not listed) | AID 435005;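 active = Every replicate reaches about 75%, or at least half do and their mean reaches it too, limit read from the data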;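 also: higher means more ATP so stronger rescue from cytokine killing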
Mdm2 MdmX PPI: disrupts the human Mdm2-MdmX interaction; O15151+Q00987; SaOS-2 split-luciferase Mdm2/MdmX complementation, luminescence; inhibition, % at 8 µM; 3% of 330,000 active; AID 485346;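 active = inhibition of at least 50% at 8 µM in the primary screen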
Target sequence (O15151 whole entry, looked up): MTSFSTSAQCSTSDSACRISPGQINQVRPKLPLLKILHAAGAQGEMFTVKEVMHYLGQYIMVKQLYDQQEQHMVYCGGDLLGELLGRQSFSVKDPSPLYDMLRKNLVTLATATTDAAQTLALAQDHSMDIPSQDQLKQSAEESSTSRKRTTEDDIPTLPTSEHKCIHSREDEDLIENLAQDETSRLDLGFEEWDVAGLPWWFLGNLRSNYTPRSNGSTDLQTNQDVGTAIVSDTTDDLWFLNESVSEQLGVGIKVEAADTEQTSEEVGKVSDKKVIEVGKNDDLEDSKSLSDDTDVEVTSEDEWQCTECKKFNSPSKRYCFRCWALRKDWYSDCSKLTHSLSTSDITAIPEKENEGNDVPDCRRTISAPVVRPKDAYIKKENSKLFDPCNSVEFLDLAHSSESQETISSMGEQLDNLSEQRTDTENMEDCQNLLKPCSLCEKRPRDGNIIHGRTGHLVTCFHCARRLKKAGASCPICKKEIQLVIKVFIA
Target sequence (Q00987 whole entry, looked up): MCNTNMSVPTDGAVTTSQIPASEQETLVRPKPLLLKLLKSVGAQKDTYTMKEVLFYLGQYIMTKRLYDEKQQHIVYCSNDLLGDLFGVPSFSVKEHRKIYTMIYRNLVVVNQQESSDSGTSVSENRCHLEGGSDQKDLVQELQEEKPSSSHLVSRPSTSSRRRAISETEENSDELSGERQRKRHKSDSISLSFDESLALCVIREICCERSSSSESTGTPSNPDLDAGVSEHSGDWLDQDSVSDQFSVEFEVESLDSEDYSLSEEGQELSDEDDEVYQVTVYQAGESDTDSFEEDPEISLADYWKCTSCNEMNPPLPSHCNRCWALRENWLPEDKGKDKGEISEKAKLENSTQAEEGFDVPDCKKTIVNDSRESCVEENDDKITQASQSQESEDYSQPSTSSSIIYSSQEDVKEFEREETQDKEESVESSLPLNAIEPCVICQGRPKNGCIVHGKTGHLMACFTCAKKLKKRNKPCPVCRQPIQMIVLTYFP
Jurkat NFkB inh: inhibitors of the PMA/ionomycin-induced NF-kB reporter in Jurkat cells; PMA/ionomycin-induced NF-kB luciferase reporter, luminescence; inhibition, % at 4 µM; 0.53% of 330,000 active; AID 435003; in the data active = inhibition above about 50%
Mdm2 MdmX conf: confirmation of human Mdm2/MdmX interaction inhibitors | AID 489028 | Mdm2-MdmX binding, luminescent assay | 55% of 10,000 active | inhibition, % at 8 µM | shares compounds with Mdm2 MdmX PPI; in the data active = inhibition above about 40%
FLuc counter: full-length luciferase inhibition in Mdm2/MdmX counter-screen. shares compounds with Mdm2 MdmX PPI. SaOS-2 full-length luciferase counterscreen, luminescence. inhibition, % at 8 µM. 77% of 6,200 active. AID 504607;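 active = mean inhibition at 8 µM reaching about 37%, which flags the compound as non-specific, limit read from the data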;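 also: p53-null SaOS-2 cells with luciferase driven by a doxycycline-inducible promoter; compound on cells about two nights before reading with doxycycline added after day one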
A number is an active result; 0 = inactive; - = no result given. Sampled rows, rich in hits. Any-hit rate of the full collection: about 4%.

SMILES | 697 NFkB inh | Gli-Sufu antag | Beta apoptosis | Mdm2 MdmX PPI | Jurkat NFkB inh | Mdm2 MdmX conf | FLuc counter
Cc1ccc(OCC(=O)N/N=C/c2cccnc2)cc1C | 0 | 0 | 0 | 0 | 0 | - | -
CCC(C)N(C(=O)COC(=O)CNC(=O)c1sc2ccccc2c1Cl)C1CCS(=O)(=O)C1 (centres undefined) | 0 | 0 | 0 | 0 | 0 | - | -
CCc1ccccc1Nc1ncnc2ccccc12 | 0 | - | - | 0 | 0 | - | -
Cn1c(=O)c2c([nH]c(OCc3ccc(Cl)cc3Cl)[n+]2Cc2ccc(F)cc2)n(C)c1=O | 0 | 0 | 0 | 57 | 0 | 0 | -
COc1ccc(/C=C/C(=O)NC(=S)NNC(=O)c2cccs2)cc1 | 0 | 0 | 0 | 54.0 | 0 | 53.0 | 73.0
CCc1cccc2c1NC(=O)C21N2CCCC2C(C(=O)c2ccc3ccccc3c2)C12C(=O)Nc1ccccc12 (centres undefined) | 0 | 0 | 0 | 0 | 0 | - | -
CN(CCc1ccccc1)C(=O)c1cccc(NC(=O)Cc2cccc(NC(=O)C3CCCN(C(=O)C4CC4)C3)c2)c1 (centres undefined) | - | 0 | - | - | - | - | -
CS(=O)(=O)N1N=C(c2ccc(Br)cc2)CC1c1ccc2c(c1)OCO2 (centres undefined) | 0 | 0 | 0 | 0 | 0 | - | -
c1cncc(CNc2cccc(-c3nc4ccccc4[nH]3)c2)c1 | 0 | 0 | 0 | 0 | 0 | - | -
CCC/C(O)=C1\C(=O)CCCC1=NCCc1c(C)[nH]c2ccccc12 | 0 | 0 | 0 | 0 | 0 | - | -
CCOC(=O)C1CCN(Cc2ccc(O)c3ncccc23)CC1 | 0 | 0 | 84.9 | 81.0 | 0 | 61.5 | 50.2
Cn1c(=O)c(C(=O)NCC2CCCO2)c(O)c2ccccc21 (centres undefined) | 0 | 0 | 0 | 78 | 0 | 45 | 0
COc1ccc(-c2csc3ncnc(NCCN4CCOCC4)c23)cc1 | 0 | 0 | 0 | 61 | 0 | 65 | 36
Cc1ccc(NC(=O)c2ccc(NCCCN3CCOCC3)c([N+](=O)[O-])c2)cc1Cl | 0 | 0 | 0 | 56 | 0 | 0 | 69
O=C(O)c1cccc(NC(=S)NC(=O)c2ccncc2)c1 | 0 | 0 | 0 | 53 | 0 | 0 | -
O=C(Cc1c(F)c(F)c(F)c(F)c1F)Nc1nc(-c2ccccc2)cs1 | 0 | 0 | 0 | 57.1 | 0 | 0 | 83.9
COc1ccccc1N1CCN(C(=O)c2ccc3nc(-c4ccco4)c(-c4ccco4)nc3c2)CC1 | 0 | 0 | 0 | 54 | 0 | 0 | -
O=C(COC(=O)c1c(F)cccc1F)NCCNC(=O)COC(=O)c1c(F)cccc1F | 0 | 0 | 0 | 0 | 0 | - | -
Nc1nccc(-c2ccc(-n3cnc4ccccc43)cc2)n1 | 0 | 0 | 0 | 69.6 | 0 | 55.7 | 0
O=[N+]([O-])c1ccc(N/N=C/c2cn(-c3ccccc3)nc2-c2ccccc2)cc1 | 0 | 0 | 0 | 57.4 | 0 | 0 | 52.2
O=C1N[C@@H](Cc2ccccc2)COC(=O)[C@@H](Cc2ccc(F)cc2)CC/C=C/C[C@H]1CC(=O)N(CCO)Cc1ccccc1 | 0 | 0 | 0 | 52 | 0 | 0 | -
Cc1cc(Nc2cccc([N+](=O)[O-])c2)n2c(nc3ccccc32)c1C#N | 0 | 0 | 107.7 | 98.0 | 0 | 90.8 | 0
COc1ccc(-c2ccccc2[C@H]2[C@@H]3C=CC[C@@H](C)[C@@H]3C(=O)N2Cc2ccccc2)cc1 | 0 | 0 | - | 69 | - | 0 | -
COc1cc(-c2nc3ccccn3c2NCc2ccccc2)ccc1SC1CCCCC1 | 0 | 0 | 0 | 67 | 0 | 0 | -
Cc1cccc(NC(=O)Cn2cnc3c(oc4ccccc43)c2=O)c1C | 0 | 0 | 0 | 64 | 0 | 0 | -
SMILES | 697 NFkB inh | Gli-Sufu antag | Beta apoptosis | Mdm2 MdmX PPI | Jurkat NFkB inh | Mdm2 MdmX conf | FLuc counter
CCN1C(=O)C2(Nc3ccccc3-c3nc4ccccc4n32)c2cc(OC)ccc21 (centres undefined) | 0 | 0 | 0 | 66 | 0 | 96 | 0
C[C@@H]1CN([C@@H](C)CO)C(=O)Cc2cc(NC(=O)Nc3ccc(F)cc3)ccc2O[C@@H]1CN(C)Cc1ccc(Cl)c(Cl)c1 | 0 | 0 | 0 | 100 | 0 | 63 | 56
CCOC(=O)C(C(=O)OCC)c1cc(Br)c2noc3c2c1C(=O)c1ccccc1-3 | 0 | 0 | 0 | 100 | 0 | 95 | 0
Oc1c(C(c2cccs2)N2CCN(c3ccccc3)CC2)ccc2cccnc12 (centres undefined) | 0 | - | 109 | 51 | 0 | 82 | 0
N=c1c(C(=O)NCc2ccc(F)cc2)cc2c(=O)n3ccccc3nc2n1CCCN1CCOCC1 | 0 | 0 | 0 | 53 | 0 | 0 | -
COc1ccc(NC(=O)CSc2ccc3c4c(cccc24)C(=O)c2ccccc2-3)cc1 | 0 | 0 | 0 | 58 | 0 | 0 | -
CCn1c(SCC(=O)Nc2ccc3c(c2)n(C)c(=O)n3C)nnc1-c1ccncc1 | 0 | 0 | 0 | 0 | 0 | - | -
COc1ccc(-c2nn(-c3ccccc3)cc2CN(C)CCn2ccnc2C)c(F)c1 | 0 | 0 | 0 | 0 | 0 | - | -
Cc1ccc(S(=O)(=O)c2c(C)nn(C(C)(C)C)c2OC(=O)C2CCCC2)cc1 | 0 | 0 | 0 | 70 | 0 | 0 | -
COc1cccc(OCc2nc3ncc(Br)cc3[nH]2)c1 | 0 | 0 | 0 | 0 | 0 | - | -
CCCn1c(=N)c(C(=O)NCc2ccc3c(c2)OCO3)cc2c(=O)n3cccc(C)c3nc21 | 0 | 0 | 0 | 70 | 0 | 0 | -
C=CCn1c(SCC(=O)N2CCN(CCO)CC2)nc2sc3c(c2c1=O)CCC3 | 0 | 0 | - | 0 | 0 | - | -
CC(=O)NC(CC(=O)NCc1ccncc1)c1ccccc1 (centres undefined) | 0 | 0 | 0 | 0 | 0 | - | -
COc1ccc(/C(=C/Nc2cccc(Br)c2)C(C)=O)cc1OC | 0 | 0 | 0 | 0 | 0 | - | -
CC(C)C[C@@H](CNCC(=O)[C@H](CC(C)C)NC(=O)c1[nH]cnc1C(=O)N[C@H](CN)CC(C)C)NC(=O)c1nc[nH]c1C(=O)N[C@@H](CC(=O)O)C(=O)O | - | 0 | - | - | - | - | -
NNC(=O)CSc1c(-c2ccccc2)c2cc(Cl)ccc2[nH]c1=O | 0 | 0 | 0 | 0 | 0 | - | -
COCCCN(C(=S)NC(=O)C12CC3CC(CC(C3)C1)C2)c1c(N)n(Cc2ccccc2)c(=O)[nH]c1=O | 0 | 0 | 0 | 0 | 0 | - | -
C=CCC[C@H](Cc1ccc(F)cc1)C(=O)OC[C@@H](Cc1c[nH]c2ccccc12)NC(=O)[C@@H](CC=C)CC(=O)N[C@@H](CO)Cc1ccccc1 | 0 | 0 | 0 | 0 | 0 | - | -
COCC(C)n1c(C)cc(C(=O)COC(=O)/C=C/c2cccc(F)c2)c1C (centres undefined) | 0 | 0 | 0 | 0 | 0 | - | -
Cc1nn(-c2ccccc2)c(Cl)c1C1C(C#N)=C(N)Oc2n[nH]c(C)c21 (centres undefined) | 0 | 0 | 0 | 53 | 0 | 0 | -
COc1c(OC)c(O)c2c(=O)c(O)c(-c3ccccc3)oc2c1OC | 0 | 0 | 0 | 81 | 0 | 0 | -
CCCN1CCC(NC(=O)C2CCN(C(C)=O)CC2)CC1 | 0 | 0 | 0 | 0 | 0 | - | -
CCC[C@@H](CN[C@@H](CNC)C(C)C)NCCCCc1ccccc1 | 0 | 0 | 0 | 97 | 0 | 91 | 0
COc1ccccc1CCNC(=O)c1cc(-c2ccccn2)nc2ccc(Br)cc12 | 0 | - | 0 | 0 | 0 | - | -
COc1cc(CCNC2=CC(=O)c3ncccc3C2=O)ccc1O | - | 0 | - | - | - | - | -

Assay outcomes (PubChem BioAssay)
